Measurements as given in PubChem BioAssay AID1159580 (chemical genetic matrix, 2015).
“And” between values parts separate entries of the source, which are not always exact repeats. Identical values can stand only once. The campaign covered roughly 5,500 compounds. About 2,000 (36%) were called active. Not shown: some 18% with an inconclusive outcome. Cut-off read from the data, not from the text of the source: active = normalized growth mostly below about 0.91 (no sharp cut-off); inconclusive = no clear call, values can overlap the other calls; inactive = mostly above about 0.92. The list shows a part of the results.

Experiment: chemical genetic growth profiling, strain panel (AID 1159580);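 note: tested at 20 µM; growth read once vehicle control cultures reached saturation at 30 °C; 1 = growth at the plate median or of vehicle wells; lower values mean less growth of the strain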
Settings: S. cerevisiae deletion strains, growth OD
[1] = locus YGR078C, strain PAC10, stronger effect = lower value
[2] = locus YGR229C, strain SMI1, stronger effect = lower value
[3] = locus YJR075W, strain HOC1, stronger effect = lower value
[4] = locus YAL013W, strain DEP1, stronger effect = lower value
[5] = locus YBR229C, strain ROT2, stronger effect = lower value
[6] = locus YDL101C, strain DUN1, stronger effect = lower value
[7] = locus YDR150W, strain NUM1, stronger effect = lower value
[8] = locus YEL061C, strain CIN8, stronger effect = lower value
[9] = locus YHR030C, strain SLT2, stronger effect = lower value
[10] = locus YJR043C, strain POL32, stronger effect = lower value
[11] = locus YLR039C, strain RIC1, stronger effect = lower value
[12] = locus YLR262C, strain YPT6, stronger effect = lower value
[13] = locus YMR263W, strain SAP30, stronger effect = lower value
[14] = locus YPL055C, strain LGE1, stronger effect = lower value
[15] = locus YPL241C, strain CIN2, stronger effect = lower value

Measured: normalized growth

NC1C=CC=C(C(=O)O)C1 (stereo not given)
inactive: locus YAL040C, strain CLN3, stronger effect = lower value 0.969 | locus YCL061C, strain MRC1 (second series), stronger effect = lower value 0.989 | locus YER002W, strain NOP16, stronger effect = lower value 0.992 | [1] 1 | [2] 0.999 | [3] 0.994 | locus YNL175C, strain NOP13, stronger effect = lower value 0.995 | locus YNL197C, strain WHI3, stronger effect = lower value 0.979 | locus YNL224C, strain SQS1, stronger effect = lower value 1 | locus YOR083W, strain WHI5 (second series), stronger effect = lower value 0.986

Fc1cc2n[nH]nc2cc1Cl
inactive: [4] 1 | [5] 0.989 | [6] 0.97 | [7] 0.919 | [8] 0.992 | [1] 0.972 | [9] 0.977 | locus YHR087W, strain rtc3, stronger effect = lower value 0.997 | [10] 0.997 | [3] 0.958 | [11] 1.06 | locus YLR058C, strain SHM2 (second series), stronger effect = lower value 0.978 | locus YLR085C, strain ARP6, stronger effect = lower value 0.94 | [12] 1.06 | locus YML094W, strain GIM5, stronger effect = lower value 0.979 | locus YMR219W, strain ESC1, stronger effect = lower value 0.985 | [13] 0.931 | locus YNL153C, strain GIM3, stronger effect = lower value 0.995 | locus YNL298W, strain CLA4 (second series), stronger effect = lower value 0.977 | locus YNL322C, strain KRE1, stronger effect = lower value 0.974 | locus YNR030W, strain Alg12, stronger effect = lower value 0.993 | [14] 0.931 | [15] 0.978 | locus YPR135W, strain CTF4, stronger effect = lower value 0.945

CC(=O)O[C@H]1C[C@@H](OC(C)=O)C(C)(C)C2C[C@@H](OC(C)=O)[C@@]3(C)C4=CC(=O)O[C@@H](c5ccoc5)[C@]4(C)CCC3[C@]21C (stereo not given in full)
inactive: [4] 1.01 | locus YAL021C, strain ccr4, stronger effect = lower value 1.02 | locus YAL026C, strain drs2, stronger effect = lower value 1 | locus YAL030W, strain snc1, stronger effect = lower value 0.998 | locus YBL061C, strain skt5, stronger effect = lower value 0.997 | locus YBR009C, strain hhf1, stronger effect = lower value 0.99 | locus YBR021W, strain FUR4, stronger effect = lower value 0.993 | locus YBR023C, strain chs3, stronger effect = lower value 0.982 | locus YBR171W, strain sec66, stronger effect = lower value 1 | [5] 1 | locus YBR231C, strain swc5, stronger effect = lower value 0.989 | locus YBR279W, strain paf1, stronger effect = lower value 1 | locus YCL011C, strain gbp2, stronger effect = lower value 1 | locus YCL016C, strain dcc1, stronger effect = lower value 0.997 | locus YCL029C, strain bik1, stronger effect = lower value 1 | locus YCL061C, strain MRC1, stronger effect = lower value 0.994 | locus YCL069W, strain vba3, stronger effect = lower value 1.01 | locus YCR088W, strain abp1, stronger effect = lower value 0.999 | locus YDL005C, strain med2, stronger effect = lower value 0.989 | locus YDL035C, strain GPR1, stronger effect = lower value 1.01 | locus YDL040C, strain nat1, stronger effect = lower value 0.983 | locus YDL074C, strain BRE1, stronger effect = lower value 0.993 | [6] 1 | locus YDL185W, strain tfp1, stronger effect = lower value 1.01 | locus YDL192W, strain arf1, stronger effect = lower value 1 | locus YDR001C, strain nth1, stronger effect = lower value 1 | locus YDR069C, strain doa4, stronger effect = lower value 0.983 | locus YDR101C, strain arx1, stronger effect = lower value 1 | locus YDR137W, strain rgp1, stronger effect = lower value 0.998 | [7] 1.01 | locus YDR159W, strain sac3, stronger effect = lower value 0.968 | locus YDR162C, strain NBP2, stronger effect = lower value 1.03 | locus YDR195W, strain ref2 0.961 | locus YDR297W, strain sur2, stronger effect = lower value 1 | locus YDR318W, strain mcm21, stronger effect = lower value 1 | locus YDR334W, strain swr1, stronger effect = lower value 0.997 | locus YDR335W, strain msn5, stronger effect = lower value 1 | locus YDR388W, stronger effect = lower value 0.999 | locus YDR392W, strain spt3, stronger effect = lower value 0.963 | locus YDR502C, strain sam2, stronger effect = lower value 0.98 | locus YEL003W, strain gim4, stronger effect = lower value 1.01 | locus YEL037C, strain rad23, stronger effect = lower value 1.02 | locus YEL061C, strain CIN8 (second series), stronger effect = lower value 1 | [8] 0.997 | locus YER015W, strain faa2, stronger effect = lower value 0.998 | locus YER016W, strain bim1, stronger effect = lower value 0.991 | locus YER110C, stronger effect = lower value 0.997 | locus YER111C, strain swi4, stronger effect = lower value 1 | locus YER155C, strain BEM2 (second series), stronger effect = lower value 0.975 | locus YER155C, strain BEM2, stronger effect = lower value 0.995 | locus YER167W, strain BCK2, stronger effect = lower value 1.01 | locus YFR010W, strain ubp6, stronger effect = lower value 1.01 | locus YGL078C, strain dbp3, stronger effect = lower value 1.01 | locus YGL086W, strain mad1, stronger effect = lower value 0.985 | locus YGL167C, strain pmr1, stronger effect = lower value 0.996 | locus YGL173C, strain kem1, stronger effect = lower value 1 | locus YGL227W, strain vid30, stronger effect = lower value 0.998 | locus YGL240W, strain doc1, stronger effect = lower value 0.973 | locus YGL248W, strain PDE1, stronger effect = lower value 1 | locus YGL253W, strain hxk2, stronger effect = lower value 1.01 | [1] 1.01 | locus YGR135W, strain pre9, stronger effect = lower value 0.992 | [2] 1.05 | locus YGR252W, strain gcn5, stronger effect = lower value 0.922 | locus YHR013C, strain ard1, stronger effect = lower value 0.987 | locus YHR027C, strain rpn1, stronger effect = lower value 0.994 | [9] 1.01 and 0.97 | locus YHR079C, strain IRE1 (second series), stronger effect = lower value 1 | locus YHR079C, strain IRE1, stronger effect = lower value 0.982 | locus YHR094C, strain hxt1, stronger effect = lower value 1 | locus YHR129C, strain ARP1, stronger effect = lower value 1.01 | locus YHR142W, strain chs7, stronger effect = lower value 1.03 | locus YHR200W, strain rpn10, stronger effect = lower value 0.993 | locus YIL066C, strain RNR3, stronger effect = lower value 1.01 | locus YIL073C, strain SPO22, stronger effect = lower value 1.03 | locus YIL125W, strain kgd1, stronger effect = lower value 0.995 | locus YIR030C, strain dcg1, stronger effect = lower value 0.998 | locus YJL092W, strain hpr5, stronger effect = lower value 1.01 | locus YJL095W, strain BCK1 (second series), stronger effect = lower value 1 | locus YJL095W, strain BCK1, stronger effect = lower value 1.01 and 0.953 | locus YJL115W, strain asf1, stronger effect = lower value 0.999 | locus YJL129C, strain trk1, stronger effect = lower value 1.01 | locus YJL134W, strain LCB3, stronger effect = lower value 1.01 | locus YJL154C, strain vps35, stronger effect = lower value 0.999 | locus YJL164C, strain tpk1, stronger effect = lower value 1 | locus YJL166W, strain qcr8, stronger effect = lower value 0.994 | locus YJL168C, strain set2, stronger effect = lower value 0.994 | locus YJL187C, strain SWE1 (second series), stronger effect = lower value 1.01 | locus YJL187C, strain SWE1, stronger effect = lower value 0.997 | [10] 1.01 | locus YJR066W, strain TOR1, stronger effect = lower value 0.941 | locus YKL009W, strain mrt4, stronger effect = lower value 0.99 | locus YKL068W, stronger effect = lower value 1.01 | locus YKL085W, strain MDH1 (second series), stronger effect = lower value 0.991 | locus YKL085W, strain MDH1, stronger effect = lower value 0.991 | locus YKL160W, strain elf1, stronger effect = lower value 0.995 | locus YKR001C, strain vps1, stronger effect = lower value 0.992 | locus YKR026C, strain gcn3, stronger effect = lower value 1.01 | locus YKR091W, strain srl3, stronger effect = lower value 1 | locus YLL001W, strain dnm1, stronger effect = lower value 1.02 | locus YLL026W, stronger effect = lower value 0.998 | locus YLL041C, strain sdh2, stronger effect = lower value 1 | locus YLR027C, strain aat2, stronger effect = lower value 0.982 | [11] 1.05 | locus YLR058C, strain SHM2, stronger effect = lower value 1.01 | locus YLR102C, strain apc9, stronger effect = lower value 0.989 | locus YLR113W, strain HOG1, stronger effect = lower value 1.03 | locus YLR221C, strain rsa3, stronger effect = lower value 0.989 | locus YLR258W, strain gsy2, stronger effect = lower value 0.978 | locus YLR262C, strain YPT6 (second series), stronger effect = lower value 0.983 | [12] 1.09 | locus YLR268W, strain sec22, stronger effect = lower value 1.01 | locus YLR320W, strain mms22, stronger effect = lower value 0.977 | locus YLR330W, strain CHS5, stronger effect = lower value 1.01 | locus YLR342W, strain FKS1, stronger effect = lower value 0.991 | locus YLR357W, strain rsc2, stronger effect = lower value 0.994 | locus YLR370C, strain arc18, stronger effect = lower value 1 | locus YLR371W, strain rom2, stronger effect = lower value 0.995 | locus YLR384C, strain iki3, stronger effect = lower value 0.977 | locus YLR418C, strain cdc73, stronger effect = lower value 0.973 | locus YML016C, strain PPZ1, stronger effect = lower value 1 | locus YML032C, strain rad52, stronger effect = lower value 1 | locus YML120C, strain ndi1, stronger effect = lower value 1 | locus YML124C, strain tub3, stronger effect = lower value 0.998 | locus YMR058W, strain fet3, stronger effect = lower value 1.02 | locus YMR078C, strain ctf18, stronger effect = lower value 0.989 | locus YMR125W, strain sto1, stronger effect = lower value 0.998 | locus YMR129W, stronger effect = lower value 1.01 | locus YMR205C, strain PFK2, stronger effect = lower value 1.01 | locus YMR223W, strain ubp8, stronger effect = lower value 0.988 | locus YMR231W, strain pep5, stronger effect = lower value 0.962 | [13] 1.01 | locus YMR307W, strain GAS1, stronger effect = lower value 1.05 | locus YNL067W, strain RPL9B, stronger effect = lower value 1.01 | locus YNL071W, strain lat1, stronger effect = lower value 1.01 | locus YNL183C, strain NPR1, stronger effect = lower value 0.961 | locus YNL209W, strain ssb2, stronger effect = lower value 0.992 | locus YNL233W, strain BNI4, stronger effect = lower value 1.02 | locus YNL248C, strain rpa49, stronger effect = lower value 1 | locus YNL250W, strain rad50, stronger effect = lower value 1.01 | locus YNL271C, strain bni1, stronger effect = lower value 1 | locus YNL298W, strain CLA4, stronger effect = lower value 0.995 | locus YNL307C, strain MCK1, stronger effect = lower value 0.995 | locus YNL322C, strain KRE1 (second series), stronger effect = lower value 0.992 | locus YNR049C, strain mso1, stronger effect = lower value 1 | locus YNR052C, strain pop2, stronger effect = lower value 0.995 | locus YOL006C, strain TOP1, stronger effect = lower value 1 | locus YOL012C, strain htz1 0.751 | locus YOL147C, strain pex11, stronger effect = lower value 0.996 | locus YOR001W, strain rrp6, stronger effect = lower value 0.979 | locus YOR061W, strain CKA2, stronger effect = lower value 1 | locus YOR069W, strain VPS5, stronger effect = lower value 0.999 | locus YOR070C, strain gyp1, stronger effect = lower value 1.01 | locus YOR080W, strain dia2, stronger effect = lower value 0.981 | locus YOR083W, strain WHI5, stronger effect = lower value 1.01 | locus YOR106W, strain vam3, stronger effect = lower value 1 | locus YOR136W, strain idh2, stronger effect = lower value 0.991 | locus YOR144C, strain elg1, stronger effect = lower value 0.99 | locus YOR184W, strain ser1, stronger effect = lower value 0.999 | locus YOR231W, strain MKK1, stronger effect = lower value 0.978 | locus YOR265W, strain rbl2, stronger effect = lower value 0.993 | locus YOR270C, strain vph1, stronger effect = lower value 1.04 | locus YOR290C, strain snf2, stronger effect = lower value 1 | locus YOR316C, strain cot1, stronger effect = lower value 1 | locus YPL051W, strain arl3, stronger effect = lower value 0.977 | [14] 1.01 | locus YPL078C, strain atp4, stronger effect = lower value 1 | locus YPL106C, strain sse1, stronger effect = lower value 0.975 | locus YPL240C, strain hsp82, stronger effect = lower value 0.997 | [15] 1.01 | locus YPL256C, strain CLN2, stronger effect = lower value 0.957 | locus YPR119W, strain clb2, stronger effect = lower value 0.995 | locus YPR141C, strain kar3, stronger effect = lower value 1.01 | locus YPR163C, strain tif3, stronger effect = lower value 1 | locus YPR167C, strain met16, stronger effect = lower value 0.995 | strain wtn01, stronger effect = lower value 0.993
